According to PubChem BioAssay AID2599 (Sanford-Burnham Center for Chemical Genomics, 2010):
Screen size: about 330,000 compounds; about 5,800 (1.8%) were called active. The entries come from a sample that favours actives as a whole. A number with no mark means an inactive call.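 The calls were made as follows: active = inhibition above about 50% at the single tested dose (limit read from the data); inactive = the rest.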

What follows are compounds tested against Sentrin-specific protease 6 (Homo sapiens) (UniProt Q9GZR1) (assay: inhibition of human SENP6 catalytic domain – biochemical, luminescence, uHTS, primary screen (AID 2599;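 also: plate controls were DMSO wells with enzyme for no effect and DMSO wells lacking enzyme for full effect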)). Settings: Recombinant SENP6 catalytic domain, aminoluciferin luminescence; at 10 µM; active compounds read high.
Sequence of Sentrin-specific protease 6 (Homo sapiens) (Q9GZR1 628-1112 limits assumed): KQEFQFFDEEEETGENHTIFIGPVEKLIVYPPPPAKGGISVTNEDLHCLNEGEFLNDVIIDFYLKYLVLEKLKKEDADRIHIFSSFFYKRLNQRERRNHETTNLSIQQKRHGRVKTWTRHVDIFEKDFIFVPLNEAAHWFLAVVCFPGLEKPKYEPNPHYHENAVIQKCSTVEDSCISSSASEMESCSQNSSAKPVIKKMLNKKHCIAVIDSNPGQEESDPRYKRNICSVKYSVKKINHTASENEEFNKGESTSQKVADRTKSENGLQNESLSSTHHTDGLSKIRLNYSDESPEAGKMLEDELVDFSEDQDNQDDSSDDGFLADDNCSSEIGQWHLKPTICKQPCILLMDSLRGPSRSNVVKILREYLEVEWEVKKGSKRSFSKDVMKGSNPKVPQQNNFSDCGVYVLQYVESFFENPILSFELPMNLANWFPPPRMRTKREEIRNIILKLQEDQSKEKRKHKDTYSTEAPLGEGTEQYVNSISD
For CCn1c(SCC(=O)Nc2ccc(Br)cc2)nc2sc3c(c2c1=O)CCN(C)C3, the inhibition was 12.7%.
Work on O=C(O)c1ccc(/C=C2\SC(=S)N(NC(=O)c3ccc(Br)cc3)C2=O)cc1 yielded an inhibition of -7.64%.
Work on Nc1ccc(S(=O)(=O)Nc2nccc(/C=C/c3ccc(Br)s3)n2)cc1 yielded an inhibition of 4.55%.
For Cc1ccc2c(c1)N(CC(=O)N(Cc1ccccn1)Cc1ccco1)C(=O)C(C(C)C)O2 (stereo not given), the inhibition was -1.99%.
With O=[N+]([O-])c1c(NCCO)cc(Sc2nc3ccccc3s2)c2nonc12 the inhibition was 79.3% (active).
Compound C/C(=C\c1ccco1)C1Nc2cccc3cccc(c23)N1 has an inhibition of -84.6%.
O=C(Nn1c(-c2ccc(Cl)cc2)nc2ccccc2c1=O)c1cccnc1Cl gave an inhibition of 1.41%.
In the case of COc1ccc(/C=N/Nc2ccccc2C(=O)O)cc1, the inhibition is reported as 93.1% (active).
Cc1ccc(SCC(=O)Nc2ncc(C)s2)cc1 gave an inhibition of -5.14%.
Work on Cc1cc2oc3ccc(NCCC4CCCN4C)cc3c(=O)c2cc1C (stereo not given) yielded an inhibition of 2.23%.
For c1ccc(Nc2nc(-c3ccncc3)cs2)nc1, the inhibition was 88.8% (active).
Work on O=C(Nc1nnc(C2CC2)s1)c1cc(Cl)sc1Cl yielded an inhibition of 4.15%.
Cc1ccc(NC(=O)C(=O)NCC2CCN(C(=O)c3cccc([N+](=O)[O-])c3)CC2)cc1 was tested, and the inhibition was 0.692%.
COc1ccc(N2C(=O)C(O)C2c2ccc(C)cc2)cc1 (stereo not given) showed an inhibition of -8.14%.
In the case of CN(C)C(=O)CSc1n[nH]c(-c2ccco2)n1, the inhibition is reported as 0.308%.
For Cc1c(C(=O)NC(C)C2CC3CCC2C3)cccc1[N+](=O)[O-] (stereo not given), the inhibition was -22.4%.
In the case of CCOC(=O)C1(Cc2ccccc2C(F)(F)F)CCN(C(=O)c2cc(C)n(C)n2)CC1, the inhibition is reported as -1.7%.
With Cc1ccc2cc3cc(C(=O)N4CCCCCC4)oc3nc2c1 the inhibition was 57.1% (active).
In the case of COc1cc(C(=O)OC2CCOC2=O)c([N+](=O)[O-])cc1OC (stereo not given), the inhibition is reported as -15.4%.
For CC(NC(=O)COC(=O)c1ccc2c(c1)OCO2)c1ccccc1 (stereo not given), the inhibition was -2.95%.
Work on COc1ccccc1NC(=O)c1cc(Cl)nc2ccccc12 yielded an inhibition of -4.88%.
C/C(=N\Nc1nncc2ccccc12)c1ccc(Cl)c([N+](=O)[O-])c1 gave an inhibition of 1.2%.
For COc1cccc(-n2c(=S)[nH]c3c(oc4ccccc43)c2=O)c1, the inhibition was -5.17%.
Work on CN(C(=O)c1c(Cl)cnn1C)C12CC3CC(CC(C3)C1)C2 yielded an inhibition of 5.39%.
In the case of COc1ccccc1NC(=O)c1c(Br)cnn1C, the inhibition is reported as -0.608%.
